Results taken from ChEMBL document CHEMBL1157539, “Thousands of chemical starting points for antimalarial lead identification” (Nature, 2010).

Columns and labels:
Assay type in all cases: functional
[1] = system: Plasmodium falciparum; assay: GSK_TCMDC: Inhibition of Plasmodium falciparum 3D7 in whole red blood cells, using parasite LDH activity as an index of growth. Test compounds present at 2uM
[2] = system: Plasmodium falciparum; assay: GSK_TCMDC: Inhibition of Plasmodium falciparum Dd2 in whole red blood cells, using parasite LDH activity as an index of growth. Test compounds present at 2uM
[3] = system: HepG2; assay: GSK_TCMDC: Percent inhibition of human HepG2 cell line. Test compounds present at 10uM.

Structure (SMILES) | Inhibition [1] | Inhibition [2] | Inhibition [3]
COc1ccc2ncc(F)c([C@@H](O)CN3CCC(NCc4cc(C#N)c5c(c4)CCO5)CC3)c2n1 | 92% | 50% | 15%
CN1CCCC1CCNc1ncc2c(-c3ccc(NC(=O)Nc4cc(C(F)(F)F)ccc4F)c(F)c3)nn(C)c2n1.O=C(O)C(F)(F)F (centres undefined) | 99% | 90% | 100%
O=C(Nc1cccc(-c2cccc(-c3nc4cc(C(F)(F)F)ccc4[nH]3)c2)c1)c1ccncc1 | 100% | 61% | 52%
Cc1nnsc1C(=O)Nc1ccc(-c2ccc(-c3nc4ccccc4[nH]3)s2)cc1 | 92% | 38% | 49%
Cl.O=C(Nc1ccnc2ccccc12)NC1CCN(Cc2ccccc2)CC1 | 96% | 43% | 18%
COc1cc(-c2cc(-c3ccc(OCCN(C)C)cc3)[nH]c2-c2ccncc2)ccc1Cl.Cl | 100% | 100% | 28%
COc1cc2nc(C)nc(Nc3ccc(Oc4ccccc4)cc3)c2cc1OC.Cl | 100% | 72% | 0%
O=C(CC1CCCC1)N(Cc1ccc(-c2ccc(CNC3Cc4ccccc4C3)cc2)cc1)CC1CCCCN1.O=C(O)C(F)(F)F (centres undefined) | 88% | 86% | 41%
Cc1cc(Nc2ccc(O)cc2)nc2cccc(O)c12 | 99% | 28% | 22%
CCN(CCNc1nc(NCCc2cnc[nH]2)nc(N(CCC#N)Cc2ccccc2)n1)c1cccc(C)c1 | 100% | 92% | 13%
Cl.FC(F)(F)c1ccc2c(NCCNc3ccnc4cc(C(F)(F)F)ccc34)ccnc2c1 | 100% | 100% | 21%
CC(C)c1ccc(S(=O)(=O)N(c2ccc3c(c2)OCO3)C2CCN(Cc3ccccc3)C2)cc1 (centres undefined) | 100% | 92% | 1%
Cc1cccc2nc(-c3cccc(-c4ccc(NC(=O)c5cnn6cccnc56)cc4)c3)[nH]c12 | 100% | 73% | 99%
Cc1[nH]c(-c2ccc(F)cc2)cc1C(=O)NC1CCN(Cc2ccccc2)CC1 | 84% | 9% | 6%
O=C(CN1CCN(C(=O)c2ccco2)CC1)Nc1ccc(Br)cc1Cl | 88% | 79% | 10%
COc1ccc(NC(=O)CCNc2cc(C)nc(NCCOc3ccccc3)n2)cc1.O=C(O)C(F)(F)F | 96% | 2% | 0%
COc1ccc2c(NN=Cc3ccc(Cl)cc3)ccnc2c1 | 100% | 100% | 8%
COc1ccccc1C1CN(Cc2coc3ccccc3c2=O)Cc2ccccc2O1 (centres undefined) | 87% | 61% | 4%
Cc1cc(CN2CC[C@H](NC(=O)c3ccc(Cl)c(Cl)c3)C2)ccc1OC1CCN(C)C1.O=C(O)C(F)(F)F (some centres undefined) | 100% | 24% | 71%
CC1c2cccc(O)c2CCN1CCc1ccc(Cl)c(Cl)c1.Cl (centres undefined) | 100% | 99% | 18%
Cc1ccc(NC(C)C(=O)Nc2ccc(C#N)cc2)cc1S(=O)(=O)N1CCCCC1 (centres undefined) | 92% | 92% | 11%
Cc1cc(NC(=O)c2coc3cc(F)c(N4CC(C)N(C)C(C)C4)cc23)ccc1-n1ccnc1.Cl (centres undefined) | 96% | 42% | 0%
COc1ccccc1/C=C/C(=O)N(C)C1CCN(CCCCCNC(=O)/C=C/c2ccc(Cl)c(Cl)c2)C1 (centres undefined) | 94% | 14% | 10%
CCN1CCN(c2cc(C)c3cc(NC(=O)c4ccc(OC)c([N+](=O)[O-])c4)ccc3n2)CC1 | 100% | 93% | 25%
CCc1ccccc1N1CCN(CCCC(=O)c2ccc(NC(=O)c3cc(Cl)cc(Cl)c3)cc2)CC1 | 99% | 46% | 16%
Cc1cc(N2CCCC2)nc(Nc2ccc(NC(=O)C(C)Oc3ccccc3)cc2)n1 (centres undefined) | 100% | 58% | 42%
COc1cc(NC(=O)c2sc(-c3ccc(Cl)cc3)cc2Cl)ccc1OCCN1CCCC1.O=C(O)/C=C\C(=O)O | 93% | 21% | 72%
COc1ccc2nccc([C@H](O)CN3CCC(NCc4nc5cccc(F)c5[nH]4)CC3)c2c1.O=C(O)C(=O)O | 98% | 0% | 0%
